The results in this text go back to PubChem BioAssay (NCI).

Compounds without any hit were thinned out: in the full panel of roughly 79,000, 15% have a hit. Unmarked numbers belong to inactive results. Activity calls are given as the source filed them. No stated cut-off is given here; in the data, active means growth inhibition above about 70%; inactive means the rest.

A short description of test [1]: NCI Yeast Anticancer Drug Screen. Data for the rad50 strain (AID 155).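 Further: 0% = growth of vehicle-only cultures of the same strain.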 As to conditions: S. cerevisiae rad50 strain growth inhibition, hits give high values. Put shortly:
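Growth of the mutant yeast was measured after compound exposure and referenced to vehicle-treated cultures.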

Test [2] can be described thus: NCI Yeast Anticancer Drug Screen. Data for the mec2-1 strain (AID 157). As to conditions: S. cerevisiae mec2-1 strain, hits give high values. An outline of the steps:
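Using mec2-1 yeast: add compound, measure growth, express inhibition versus vehicle-treated cultures.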

The nature of test [3]: NCI Yeast Anticancer Drug Screen. Data for the sgs1 mgt1 strain (AID 161).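 Further: 0% = growth of cultures given vehicle only.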 The settings on record: S. cerevisiae sgs1 mgt1 strain, hits give high values. An outline of the steps: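 Growth of a repair-deficient yeast mutant was monitored after compound treatment and expressed as inhibition relative to vehicle-treated cultures.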
Test [4] is described as follows: NCI Yeast Anticancer Drug Screen. Data for the cln2 rad14 strain (AID 165).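 Further: 0% = growth equal to vehicle treated cultures.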 The settings on record: S. cerevisiae cln2 rad14 strain, hits give high values. An outline of the steps: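 Yeast strain cln2 rad14, bearing defects in cell cycle control and DNA repair, serves as the test system; values reflect growth inhibition compared with vehicle.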
Test [5] is described as follows: NCI Yeast Anticancer Drug Screen. Data for the bub3 strain (AID 167). As to conditions: S. cerevisiae bub3 mutant strain, hits give high values. An outline of the steps:
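Whole-cell yeast assay. The mutant strain was incubated with compounds, and growth inhibition was determined by comparison with vehicle-treated cells.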

Test [6] in a line: NCI Yeast Anticancer Drug Screen. Data for the mlh1 rad18 strain (AID 175). As to conditions: S. cerevisiae mlh1 rad18 strain growth inhibition, hits give high values. An outline of the steps:
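Steps: expose repair-defective yeast to compound; measure growth; express inhibition against vehicle-treated controls.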

Setting [7] is: at 5.0 µM (retest, dose inferred, filed as 0.5).
[8] abbreviates: at 50.0 µM (retest, dose inferred, filed as 5.0).

In the case of `Cc1c(CNc2ccc(Cl)c(Cl)c2Cl)cnc2nc(N)nc(N)c12`, the growth inhibition in test [1] (setting [7]) is 40%; in test [1] (setting [8]) it was 86% (active); in test [1] (at 50.0 µM), 78.5% (active); in test [2] (setting [7]), 27%; in test [2] (setting [8]) it was 53%; in test [2] (at 50.0 µM) it was 44.5%. The growth inhibition was 19% in test [3] (setting [7]); 52% in test [3] (setting [8]); 64.5% in test [3] (at 50.0 µM); 34% in test [4] (setting [7]); 60% in test [4] (setting [8]); 43.4% in test [4] (at 50.0 µM). Moreover, the growth inhibition in test [5] (setting [7]) was 28%; in test [5] (setting [8]), 46%; in test [5] (at 50.0 µM), 51.5%; in test [6] (setting [7]) it was 30%; in test [6] (setting [8]), 56%; in test [6] (at 50.0 µM), -36.1%.

As to `c1ccc([CH2][Sn]([CH2]c2ccccc2)([S]c2cccc3cccnc23)[S]c2cccc3cccnc23)cc1`, the growth inhibition in test [1] (setting [7]) is 67%; in test [1] (setting [8]), 24%; in test [1] (at 50.0 µM) it was 94.2% (active); in test [2] (setting [7]) it was 61%; in test [2] (setting [8]) it was 18%; in test [2] (at 50.0 µM), 92.5% (active). The growth inhibition in test [3] (setting [7]) was 65%; in test [3] (setting [8]), 59%; in test [3] (at 50.0 µM), 89.6% (active); in test [4] (setting [7]), 17%; in test [4] (setting [8]), -5%; in test [4] (at 50.0 µM), 84.5% (active). In addition, the growth inhibition in test [5] (setting [7]) is 61%; in test [5] (setting [8]), 30%; in test [5] (at 50.0 µM) it was 93% (active); in test [6] (setting [7]) it was 46%; in test [6] (setting [8]), 16%; in test [6] (at 50.0 µM) it was 93.5% (active).

In the case of `COC(=O)c1cc(-c2ccc([N+](=O)[O-])cc2)c2c(=O)n(-c3ccccc3)[nH]c2n1`, the growth inhibition is 0% in test [1] (setting [7]); 84% (active) in test [1] (setting [8]); 89.8% (active) in test [1] (at 50.0 µM); -1% in test [2] (setting [7]); 75% (active) in test [2] (setting [8]); 91.1% (active) in test [2] (at 50.0 µM). Further, the growth inhibition was -1% in test [3] (setting [7]); 85% (active) in test [3] (setting [8]); 61.1% in test [3] (at 50.0 µM); -3% in test [4] (setting [7]); 77% (active) in test [4] (setting [8]); 42.4% in test [4] (at 50.0 µM). The growth inhibition was -3% in test [5] (setting [7]); 83% (active) in test [5] (setting [8]); 50.2% in test [5] (at 50.0 µM); -3% in test [6] (setting [7]); 86% (active) in test [6] (setting [8]); 92.2% (active) in test [6] (at 50.0 µM).

`CN(C)c1cc2c(cc1[N+](=O)[O-])-c1ccccc1C2O` (configuration not stated): the growth inhibition is 5% in test [1] (setting [7]); 48% in test [1] (setting [8]); 91.4% (active) in test [1] (at 50.0 µM); -1% in test [2] (setting [7]); 28% in test [2] (setting [8]); 29.9% in test [2] (at 50.0 µM). In addition, the growth inhibition in test [3] (setting [7]) is 0%; in test [3] (setting [8]), 57%; in test [3] (at 50.0 µM) it was 56.6%; in test [4] (setting [7]), -4%; in test [4] (setting [8]), 34%; in test [4] (at 50.0 µM), 41.4%. The growth inhibition was -6% in test [5] (setting [7]); 60% in test [5] (setting [8]); 70.5% (active) in test [5] (at 50.0 µM); 5% in test [6] (setting [7]); 74% (active) in test [6] (setting [8]); 86.6% (active) in test [6] (at 50.0 µM).

In the case of `Cc1cccc2c1Oc1cc(Cl)ccc1C2NC(=O)CCN1CCN(CCO)CC1` (configuration not stated), the growth inhibition was 0% in test [1] (setting [7]); 29% in test [1] (setting [8]); 38% in test [1] (at 50.0 µM); -11% in test [2] (setting [7]); -13% in test [2] (setting [8]); -0.05% in test [2] (at 50.0 µM). The growth inhibition in test [3] (setting [7]) is -3%; in test [3] (setting [8]), 6%; in test [3] (at 50.0 µM) it was 38.1%; in test [4] (setting [7]), 11%; in test [4] (setting [8]), 26%; in test [4] (at 50.0 µM), 25.6%. In addition, the growth inhibition is -8% in test [5] (setting [7]); 11% in test [5] (setting [8]); 39.4% in test [5] (at 50.0 µM); 3% in test [6] (setting [7]); 29% in test [6] (setting [8]); 70.3% (active) in test [6] (at 50.0 µM).

As for `C=C1C(=O)[C@@]23CC[C@H]4[C@@](C)(CCC[C@@]4(C)C(=O)OC)[C@@H]2CC[C@]1(O)C3`, the growth inhibition in test [1] (setting [7]) is 83% (active); in test [1] (setting [8]) it was 99% (active); in test [1] (at 50.0 µM) it was 92.2% (active); in test [2] (setting [7]), 92% (active); in test [2] (setting [8]) it was 99% (active); in test [2] (at 50.0 µM), 94.4% (active). For the same molecule, the growth inhibition in test [3] (setting [7]) is 83% (active); in test [3] (setting [8]) it was 99% (active); in test [3] (at 50.0 µM), 94% (active); in test [4] (setting [7]) it was 54%; in test [4] (setting [8]) it was 99% (active); in test [4] (at 50.0 µM) it was 92.2% (active). For the same molecule, the growth inhibition in test [5] (setting [7]) was 94% (active); in test [5] (setting [8]), 99% (active); in test [5] (at 50.0 µM), 93.7% (active); in test [6] (setting [7]), 92% (active); in test [6] (setting [8]), 99% (active); in test [6] (at 50.0 µM), 90.8% (active).

As for `O=c1c2cc(Br)ccc2ncn1COCc1ccccc1`, the growth inhibition is 21% in test [1] (setting [7]); 20% in test [1] (setting [8]); 7.3% in test [1] (at 50.0 µM); 11% in test [2] (setting [7]); 11% in test [2] (setting [8]); -4.1% in test [2] (at 50.0 µM). Further, the growth inhibition in test [3] (setting [7]) was 21%; in test [3] (setting [8]), 19%; in test [3] (at 50.0 µM), 87.2% (active); in test [4] (setting [7]) it was 24%; in test [4] (setting [8]), -12%; in test [4] (at 50.0 µM), 54%. The growth inhibition in test [5] (setting [7]) is 15%; in test [5] (setting [8]), -21%; in test [5] (at 50.0 µM), 83.5% (active); in test [6] (setting [7]), 27%; in test [6] (setting [8]), 24%; in test [6] (at 50.0 µM), 43.3%.

Regarding `O=C1OCC/C1=C1/CCOC1`, the growth inhibition is 73% (active) in test [1] (setting [7]); 97% (active) in test [1] (setting [8]); 99.2% (active) in test [1] (at 50.0 µM); 65% in test [2] (setting [7]); 98% (active) in test [2] (setting [8]); 99.3% (active) in test [2] (at 50.0 µM). Besides, the growth inhibition in test [3] (setting [7]) was 82% (active); in test [3] (setting [8]) it was 98% (active); in test [3] (at 50.0 µM), 50.3%; in test [4] (setting [7]), 51%; in test [4] (setting [8]) it was 97% (active); in test [4] (at 50.0 µM), 98.8% (active). The growth inhibition in test [5] (setting [7]) was 61%; in test [5] (setting [8]) it was 97% (active); in test [5] (at 50.0 µM), 99.2% (active); in test [6] (setting [7]), 78% (active); in test [6] (setting [8]), 97% (active); in test [6] (at 50.0 µM), 99.5% (active).

Turning to `CC(=O)O[C@H]1[C@@H]2CC(C)(C)CC2=C(C=O)C2(C=O)CC12C` (some centres not stated), the growth inhibition is 40% in test [1] (setting [7]); 99% (active) in test [1] (setting [8]); 99.5% (active) in test [1] (at 50.0 µM); 65% in test [2] (setting [7]); 100% (active) in test [2] (setting [8]); 99.5% (active) in test [2] (at 50.0 µM). Besides, the growth inhibition in test [3] (setting [7]) was 62%; in test [3] (setting [8]), 99% (active); in test [3] (at 50.0 µM), 99.7% (active); in test [4] (setting [7]), 37%; in test [4] (setting [8]) it was 99% (active); in test [4] (at 50.0 µM), 99.2% (active). The growth inhibition in test [5] (setting [7]) is 54%; in test [5] (setting [8]) it was 99% (active); in test [5] (at 50.0 µM), 46.8%; in test [6] (setting [7]), 55%; in test [6] (setting [8]), 99% (active); in test [6] (at 50.0 µM), 99.7% (active).
